Compound activity: PubChem, National Center for Advancing Translational Sciences (NCATS)
Sampled rows, rich in hits. Any-hit rate of the full collection: about 7.3%.
Luc counter = counter-screen: inhibitors of Kinase-Glo firefly luciferase. Q27757. Kinase-Glo luciferase, ATP luminescence, 8 min. Potency, µM (highest dose often 38.3 µM), inactives show top-dose activity change, negative = inhibition, usual class: inhibitors. 200,000 compounds, 0.28% hits. AID 1379; further: on the % scale 0 is the no-effect control and ±100 the full control effect; nearly all actives have a fitted effect of over 60% in size
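Substrate mix (final 50 mM imidazole pH 7.2, 50 mM KCl, 7 mM MgCl2, 10 uM ATP, 0.01% Tween 20, 0.05% BSA) plus pin-tool compound, then Kinase-Glo detection mix; 8 min ambient, luminescence read.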
SMN2 splice up = SMN2 splice variant enhancement; HEK293 SMN2-luciferase splicing reporter, luminescence, 30-36 h; Potency, µM (titrated, usually from 46.1 µM), for inactives: at the highest dose activity change, positive = activation, most hits filed as activators; 210,000 compounds, 2.8% hits; AID 1458; further: % of control where 0% means no effect; nearly all actives have a fitted effect of over 55% in size
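HEK293 cells carry an SMN2 […]–luciferase reporter in which exon 7 inclusion puts luciferase in frame. Cells were plated 10-12 h before compound addition, then incubated 30-36 h at 37C. ONE-Glo luminescence was read; sodium butyrate at 4.5 mM final served as control.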
ELG1 genotoxic = inducers of genotoxicity in HEK293T ELG1-luciferase cells; 330,000 compounds, 1.3% hits; HEK293T ELG1-luciferase reporter, luminescence, 16 h; AID 504466; Potency, µM (highest dose often 46 µM), for inactives: top-dose activity change, positive = activation, hits mostly activators; further: % of control where 0% means no effect; nearly all actives have a fitted effect of over 60% in size
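Quantitative HTS format in 1536-well plates. HEK293T ELG1-luciferase reporter cells receive test compound and are incubated 16 hr at 37 °C, 5% CO2; ONE-Glo added, 30 min room temperature, then luminescence read.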
NPC1 promoter act = activators of NPC1 promoter | Huh7 NPC1 promoter luciferase reporter, 24 h | Potency, µM (top dose mostly 9.22 µM), inactives show at the highest dose activation, actives largely listed as activators | 320,000 compounds, 2.4% hits; further: % of control where 0% means no effect; nearly all actives have a fitted effect of over 60% in size
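Cells: Huh7 expressing luciferase under the NPC1 promoter, 1500/well. Seeded 2 h, compound added, incubated 24 h at 37 °C. Luciferase reagent, 10 min ambient, then luminescence.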
Rab9 prom act = activates the Rab9 promoter. Huh7 Rab9 promoter-luciferase reporter, luminescence, 24 h. Potency, µM (top dose mostly 9.22 µM), for the others: top-dose activation, negative = inhibition, actives largely listed as activators. 320,000 compounds, 2.8% hits. AID 485297; further: % of control where 0% means no effect; nearly all actives have a fitted effect of over 60% in size
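Huh7 reporter line, Rab9 promoter upstream of luciferase. Compound exposure 24 h at 37 °C in reduced-serum medium with 10% FBS. Read-out: luminescence.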
FLuc counter = counter-screen for miR-21 project: firefly luciferase inhibitors or activators | P08659 | purified FLuc, Km substrates, luminescence inhibition | Potency, µM (highest dose often 57.5 µM), without a hit: at the top dose activity change, negative = inhibition, most hits filed as inhibitors | 360,000 compounds, 6.9% hits;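 further: plate controls were vehicle for no effect and reference inhibitor for full effect; nearly all actives have a fitted effect of over 55% in size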
Target sequence (P08659 whole entry, looked up): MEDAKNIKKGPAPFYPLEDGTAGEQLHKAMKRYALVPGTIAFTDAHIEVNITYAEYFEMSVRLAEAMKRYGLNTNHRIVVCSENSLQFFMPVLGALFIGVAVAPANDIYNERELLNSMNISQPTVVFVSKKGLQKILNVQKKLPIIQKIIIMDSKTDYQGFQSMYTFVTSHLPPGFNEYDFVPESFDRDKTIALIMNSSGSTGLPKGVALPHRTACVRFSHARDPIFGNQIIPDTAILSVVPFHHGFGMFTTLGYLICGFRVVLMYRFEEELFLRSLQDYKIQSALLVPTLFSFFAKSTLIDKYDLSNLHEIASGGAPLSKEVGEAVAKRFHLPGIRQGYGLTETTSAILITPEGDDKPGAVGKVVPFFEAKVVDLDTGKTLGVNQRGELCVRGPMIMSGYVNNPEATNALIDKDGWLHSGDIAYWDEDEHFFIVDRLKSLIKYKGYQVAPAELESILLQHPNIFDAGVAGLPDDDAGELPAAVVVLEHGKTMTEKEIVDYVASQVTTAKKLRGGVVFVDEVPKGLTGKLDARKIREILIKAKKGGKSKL
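Purified P. pyralis luciferase (10nM final) with 10uM D-luciferin and 10uM ATP (Km levels) in 50mM Tris acetate pH 7.5, 10mM Mg acetate, 0.01% Tween-20, 0.05% BSA; qHTS 6-point titration, ~60 µM downward; luminescence read.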
Numbers without * were called inactive; ? = inconclusive; / = not tested or not shown; [ ] = remark or other dose. The call rests on the fitted dose curve; in most records, active means well fitted curve in the direction sought with a large enough effect; inconclusive means small, poorly fitted or top-dose-only effect, or another doubt; inactive means no such curve, though single readings can be large; an effect the other way counts as inactive or inconclusive. Potency means the concentration at half of the fitted maximal effect.

SMILES	Luc counter	SMN2 splice up	ELG1 genotoxic	NPC1 promoter act	Rab9 prom act	FLuc counter
COc1cc(-c2nc3sc(C)c(C)c3c(=O)o2)cc(OC)c1OC	/	/	-3%	4%	-2%	0%
Cn1cc(Cl)c(C(=O)Nc2nc3ccc([N+](=O)[O-])cc3s2)n1	-3%	/	5%	?	?	1.2µM*
O=C(N/N=C/c1c[nH]c2ccccc12)c1cc(-c2ccc(-c3ccccc3)cc2)n[nH]1	0%	24%	13%	30%	?	1.3µM*
N#Cc1c(NC(=O)CCC(=O)O)ccc2ccccc12	-4%[7.66 µM]	-4%[9.22 µM]	/	/	/	/
COC(=O)c1ccc(N=Nc2c(C)[nH]n(-c3ccccc3)c2=O)cc1	/	/	-5%	1%	-2%	-7%
COC(=O)c1ccc(N=NNc2ccccc2)cc1	-3%	8.9µM*	?	1.4µM*	1.3µM*	3.8µM*
COCCCNC(=S)NC(=O)c1ccc(C)cc1	-1%	14µM*	?	?	?	13µM*
c1ccc(Nc2nc(CSc3ncn[nH]3)cs2)cc1	-1%	-28%	11%	?	?	15µM*
Cc1cc2oc(C(=O)N(Cc3ccc(N(C)C)cc3)Cc3ccco3)c(C)c2cc1Cl	/	-1%	/	/	/	-2%
CCOc1ccc(NC(=O)CC2C(=O)N(c3cccc(C)c3)C(=O)N2Cc2cccs2)cc1 (configuration not stated)	/	/	/	/	/	1%
COc1ccc(/C=C/c2nnc(NC(=O)CC(C)C)s2)cc1	/	/	0%	12%	12%	?
Fc1cccc(/C=N/Nc2nccnc2Cl)c1	/	/	?	?	?	21µM*
CSc1ncnc2c1ncn2[C@@H]1O[C@@H](CO)[C@H](O)O[C@@H]1O	-10%[7.66 µM]	-57%[9.22 µM]	/	/	/	/
Cc1nc(C)c(C(=O)N/N=C/c2c[nH]c3ccccc23)s1	15%	11%	9%	-4%	-6%	?
Cc1nnc(N/N=C/c2ccc(-c3ccccc3F)o2)n1N	/	/	?	28%	?	21µM*
Cc1ccc2nc(NC(=O)CCCC(=O)O)sc2c1	-5%	-8%	-10%	-30%	-41%	5.4µM*
O=C(NCc1cc(F)cc2c1OCCO2)[C@H]1C[C@@H]1[C@H](NP(=O)(c1ccccc1)c1ccccc1)c1ccccc1	-4%	-12%	/	/	/	/
CC(=C\c1ccccc1)/C=C1/SC(=S)N(CCC(=O)O)C1=O	/	/	4%	-2%	-4%[1.84 µM]	21µM*
COc1ccc2nc(N3CCN(C(=O)c4ccco4)CC3)sc2c1	/	/	/	/	/	27µM*
O=C(N/N=C/c1cn(-c2ccccc2)nc1-c1cc2ccccc2o1)c1ccncc1	0%	7.1µM*	?	2.8µM*	2.2µM*	1.9µM*
C=CCc1c(C)nc2c(OC)cccc2c1Cl	-5%	/	-1%	1%	1%	13µM*
O=C(O)COc1ccc(/C=N/NC(=O)/C(=C/C=C/c2ccccc2)NC(=O)c2ccccc2)cc1	/	/	-3%	1%	0%	21µM*
N#Cc1ccc(OCC(=O)NC2CCCCCC2)cc1	/	/	1%	/	/	/
CC/C(C)=N\Nc1nc(-c2cc3cc(OC)ccc3oc2=O)cs1	/	/	17%	?	?	17µM*
O=C(Nc1nc(-c2ccc(-c3ccccc3)cc2)cs1)C1CCCO1 (configuration not stated)	-5%	-27%	5%	7%	0%	8.5µM*
SMILES	Luc counter	SMN2 splice up	ELG1 genotoxic	NPC1 promoter act	Rab9 prom act	FLuc counter
NC(=O)C1CCCN(C(=O)c2ccc(S(=O)(=O)N3CCCCCC3)cc2)C1 (configuration not stated)	/	/	-3%	-1%	-6%	-1%
O=C(COc1ccc2c(c1)OCO2)Nc1ccccc1F	?	6%	?	?	?	6µM*
Cc1ccc(-c2ccc(=O)n(CC(=O)NCCc3ccccc3)n2)cc1	/	/	/	/	/	-8%
CC(C)c1ccccc1NC(=O)Cn1c(/C=C/c2ccccc2)nc2ccccc21	/	/	?	-3%	10%	21µM*
Cc1nc(NC(=O)CSc2nnnn2C)sc1C	-3%	11µM*	?	?	?	?
C(=N\n1cnnc1)/c1ccc(N2CCOCC2)cc1	11%	2%	12%	1%	7%	?
CC(=O)c1cccc(NC(=O)c2noc3c2CSc2ccccc2-3)c1	/	/	/	/	/	-1%
Cc1ccccc1OCCn1c(=O)oc2ccccc21	0%	10%	9%	0%	-1%	-3%
Cc1cc(C(=O)CSc2nc(N)cc(N)n2)c(C)n1-c1cccc(C(F)(F)F)c1	4%	-30%	-1%	-1%	-5%	1%
CCCCN(CC)CCCNC(=O)c1nn(-c2ccc(OC)cc2)c(=O)c2c1c1ccccc1n2C	/	7%	/	/	/	0%
O=C1c2ccccc2S(=O)(=O)N1Cc1nnc(-c2ccccc2Br)o1	0%	-6%	3%	8%	1%	21µM*
Cc1cc(O)c(-c2n[nH]c3c2C(c2cccc(O)c2)N(Cc2cccnc2)C3=O)cc1Cl (configuration not stated)	-5%	20µM*	3%	-4%	2%	8%
CCn1nc(C)cc1C(=O)OCC(=O)c1ccc(Cl)cc1	/	/	0%	-1%	6%	?
CCc1ccccc1NC(=O)Nc1cc(C(=O)NCc2ccccc2OC)ccc1N1CCCC1	/	/	/	/	/	-2%
Clc1cccc(Nc2ncnc3c2cnn3-c2ccccc2)c1	3%	2%	?	25%	17%	27µM*
CCOC(=O)c1cc(C)n(CC2CCC(C(=O)Nc3ccc(C)cc3)CC2)c1C (configuration not stated)	/	/	/	/	/	-3%
COc1ccc(O)c(/C=N/Nc2nc(Nc3ccccc3)nc(-n3nc(C)cc3C)n2)c1	0%	-22%	-10%	10%	-5%	9.5µM*
O=C(OCc1nnc(-c2ccccc2)o1)c1ccc(CO)cc1	1%	7%	1%	-5%	0%	-2%
COc1ccc(CCNC(=O)CN2C(=O)COc3ccccc32)cc1OC	/	/	/	/	/	2%
COc1cc(/C=C/c2ccc3cccc(O)c3n2)cc(Cl)c1OC	/	/	21µM*	0.63µM*	0.71µM*	2.7µM*
O=C(/C=C/c1ccccc1)Nc1sc2c(c1C(=O)O)CCC2	/	/	-1%	?	?	17µM*
Cc1ccc(-c2nnc(Nc3cccc(C(F)(F)F)c3)c3ccccc23)cc1S(=O)(=O)N1CCOCC1	/	/	/	/	/	-3%
Cc1ccc(C(=O)Nc2ccccc2C(=O)O)cc1NC(=O)COc1c(C)cccc1C	0%	13%	-3%	-3%	-5%	13µM*
Cc1ccc2nc(C)cc(Nc3ccc([N+](=O)[O-])cc3)c2c1	-1%	-108%	5.8µM*	-21%	-18%	1%
